Compounds without any hit were thinned out: in the full panel of roughly 79,000, 15% have a hit. Calls of active or inactive are those of the source. No stated cut-off is given here; in the data, active means growth inhibition above about 70%; inactive means the rest.
Assays:
[1] = NCI Yeast Anticancer Drug Screen. Data for the rad52 strain (AID 147);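 further: 0% = growth of vehicle-treated control cultures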; details: S. cerevisiae rad52 mutant growth inhibition, active compounds read high
In short: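 Read-out: growth inhibition versus vehicle-treated controls. Cells were a DNA repair-deficient yeast strain treated with compounds.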

[2] = NCI Yeast Anticancer Drug Screen. Data for the wt1 strain (AID 149);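 further: 0% = growth of vehicle-treated wt1 cultures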; details: S. cerevisiae wt1 strain (SPY 50644) growth inhibition, active compounds read high
In short: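 Measured: growth of wt1 yeast under compound versus vehicle treatment, reported as inhibition.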

[3] = NCI Yeast Anticancer Drug Screen. Data for the rad50EPP+ strain (AID 151);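 further: 0% = growth of vehicle-treated control cultures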; details: S. cerevisiae rad50 mutant strain, active compounds read high
In short: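 Growth inhibition read against vehicle controls in rad50EPP+ yeast, a strain altered in DNA damage repair, after compound exposure.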

[4] = NCI Yeast Anticancer Drug Screen. Data for the mgt1 strain (AID 153); details: S. cerevisiae mgt1 mutant growth inhibition, active compounds read high
In short: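 mgt1 yeast grown with test compound; read-out is growth inhibition versus vehicle-treated cultures.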

[5] = NCI Yeast Anticancer Drug Screen. Data for the rad50 strain (AID 155);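 further: 0% = growth of vehicle-only cultures of the same strain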; details: S. cerevisiae rad50 strain growth inhibition, active compounds read high
In short: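 Growth of the mutant yeast was measured after compound exposure and referenced to vehicle-treated cultures.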

[6] = NCI Yeast Anticancer Drug Screen. Data for the mec2-1 strain (AID 157); details: S. cerevisiae mec2-1 strain, active compounds read high
In short: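 Yeast mec2-1 mutant treated with compound. Readout: growth inhibition vs vehicle controls.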

[7] = NCI Yeast Anticancer Drug Screen. Data for the rad14 strain (AID 159);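 further: 0% = growth of vehicle-treated control cultures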; details: S. cerevisiae rad14 strain growth inhibition, active compounds read high
In short: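 Here, inhibition of yeast growth was measured after compound exposure, using a strain with a genetic defect in DNA damage repair and vehicle-treated cultures as the reference.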

[8] = at 5.0 µM (retest, dose inferred, filed as 0.5)
[9] = at 50.0 µM (retest, dose inferred, filed as 5.0)

Measured: growth inhibition

Cc1ccc2nc(-c3cccc([N+](=O)[O-])c3)oc(=O)c2c1
inactive: [1]; at 1.2 µM 3% | [1]; at 3.7 µM 6% | [1]; at 11.0 µM 1% | [1]; at 33.0 µM -4% | [1]; at 100.0 µM -10% | [2]; at 1.2 µM -7% | [2]; at 3.7 µM -3% | [2]; at 11.0 µM -6% | [2]; at 33.0 µM -15% | [2]; at 100.0 µM -20% | [3]; at 1.2 µM -12% | [3]; at 3.7 µM 12% | [3]; at 11.0 µM 18% | [3]; at 33.0 µM 15% | [3]; at 100.0 µM 27% | [4]; at 1.2 µM -29% | [4]; at 3.7 µM -25% | [4]; at 11.0 µM -25% | [4]; at 33.0 µM -26% | [4]; at 100.0 µM -18% | [5]; at 1.2 µM -21% | [5]; at 3.7 µM -19% | [5]; [8] 31% | [5]; at 11.0 µM -34% | [5]; at 33.0 µM -31% | [5]; [9] 62% | [5]; at 50.0 µM 14.2% | [5]; at 100.0 µM -30% | [6]; at 1.2 µM -57% | [6]; at 3.7 µM -57% | [6]; [8] 39% | [6]; at 11.0 µM -62% | [6]; at 33.0 µM -53% | [6]; at 50.0 µM 11.8% | [6]; at 100.0 µM -70% | [7]; at 1.2 µM -10% | [7]; at 3.7 µM -6% | [7]; at 11.0 µM -4% | [7]; at 33.0 µM -19% | [7]; at 100.0 µM -16%
active: [6]; [9] 75%
